The structures appear in SMILES notation. “And” between values parts separate entries of the source, which are not always exact repeats. Identical values can stand only once. This is part of a sample that, as a whole, favours compounds with a hit. Of some 83,000 tested, about 20% had one in any assay.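 Activity criterion: percent growth below 10, measured after cells in 96-well plates were exposed to a single compound concentration for 48 hours.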 Unmarked numbers belong to inactive results. The source made the active and inactive calls.

The subject of the assay is SW-620 colon. As to the kind of experiment: NCI-60 one-dose screen, 48 h (100 = growth as untreated, 0 = no growth, -100 = all killed). As to conditions: 10 µM unless noted.
On to `O=C(CSc1nnc(-c2ccc(-c3nc4ccc(Cl)cc4[nH]3)cc2)o1)Nc1ccc(Cl)cc1`, for which the growth is 4.33% (active).
The value for `COc1ccc(-n2c(NC(=O)N3CCN(C)CC3)c(C#N)c3ccccc32)cc1` was 69.2%; that for `N#Cc1c(NC(=O)N2CCOCC2)n(-c2ccc(OC(F)(F)F)cc2)c2cc(F)ccc12` was 110%; that for `COc1ccc(-c2nc3ccccc3n2CC(=O)N=Nc2c(O)[nH]c3ccc(Br)cc23)cc1` was 83%.
The result for `O=C1Nc2ccccc2/C1=C/C(=O)c1cc2ccccc2oc1=O` reads 2.06% (active); that for `COc1sc(/C=N/NC(=O)c2[nH]c3ccc(Br)cc3c2-c2ccccc2)cc1Br`, 6.77% (active).
The result for `CSc1ccc(OCc2nc3ccccc3n2-c2cccc(NS(C)(=O)=O)c2)cc1` reads 102% and 94.4%.
`O=C(NNC(=O)c1ccc(OCc2nc3ccc(Cl)cc3[nH]2)cc1)Nc1ccc(Cl)c(Cl)c1`: the growth was 47%.
The result for `COc1cc(C2CC(c3ccc(F)cc3)=Nc3c(N)nc(N)nc3N2)ccc1Oc1nc(Nc2ccc(F)cc2)nc(N(C)C)n1` (stereo not drawn) reads 31.8%.
The result for `NC1(c2ccc(-c3ccc4ncnc(NCc5ccccc5)c4c3)cn2)COC1` reads 114% and 106%; that for `C#CCN(C)CCCOc1ccc(N(CC)C(=O)c2cc(C(C)C)c(O)cc2O)cc1Cl`, 6.65% (active); that for `C#CCCCNCCNc1ccnc2cc(Cl)ccc12`, 76.8%.
The value for `COc1cc(CNC(=O)C[C@H](C)CCC=C(C)C)ccc1OCc1cn(-c2ccccc2F)nn1` was 92.7%; that for `CCOc1ccccc1NC(=O)N/C(N)=N/c1nc2ccccc2s1` was 25.5%.
As for `N#CC1=C(c2cccs2)Nc2c(c(-c3ccccc3)nn2-c2ccccc2)C12C(=O)Nc1ccc(Br)cc12` (stereo not drawn), the growth is -24.6% (active).
Regarding `COc1cc(CNC(=O)C[C@H](C)CCC=C(C)C)ccc1OCc1cn(-c2ccc(Cl)c(Cl)c2)nn1`, the growth was 29.9%.
The value for `CN1C(=O)/C(=C\C(=O)c2cc3ccccc3oc2=O)c2ccccc21` was 27.1%; that for `COc1ccc(Nc2nnc(-c3c[nH]c4ccccc34)o2)cc1` was 93%; that for `Cc1ccc(C2CC(c3ccc(NC(=O)Nc4ccccc4)cc3)=NN2c2ccc(S(N)(=O)=O)cc2)cc1` (stereo not drawn) was -83.4% (active).
The result for `Cc1ccc(C(=O)Nc2cc(-n3cnc(F)c3)cc(C(F)(F)F)c2)cc1C#Cc1cnc2cccnn12` reads 45.1%; that for `CCCCCCCCc1ccc(C(=O)Nc2ccc(C)c(OP(=O)(O)O)c2)cc1`, 103%; that for `C=CCn1c(O)c(N=Nc2nc(-c3cc4ccccc4oc3=O)cs2)c2ccccc21`, 101%.
Turning to `FC(F)(F)c1cc2c(Cl)ncnc2n1CCN1CCOCC1`, the growth was 59.9%.
The value for `C/C(=N\Nc1ccc(C(=O)O)cc1)c1cnn(-c2cc(=O)[nH]c3ccc(C)cc23)c1C` was 110%.
The value for `CCN1CCN(Cc2ccc(C(=O)Nc3cccc(Nc4ccc5c(OC)cccc5n4)c3)cc2C(F)(F)F)CC1` was 7.01% (active).
Take `Nc1nn2c(-c3cc4cc(Br)ccc4oc3=O)ccnc2c1N=Nc1ccccc1`: the growth was 50.7%.
As to `Cc1cccc(-c2ccccc2Oc2ccc3nnc(Cl)n3n2)c1`, the growth was 101%.
The value for `Cc1ccc(/C=C/C(=O)c2ccc(S(=O)(=O)NCCNc3nc(N(C)C)nc(N4CCOCC4)n3)cc2)cc1` was 29.1%; that for `C#CCN(C)CCCOc1ccc(N(C)C(=O)c2cc(C(C)C)c(O)cc2O)cc1Cl` was 12.2%.
`Cc1ccc(C(=O)C[n+]2cccc3c4ccccc4ccc32)cc1`: the growth was 19.5%.
Turning to `COc1ccc(NC(=O)N/N=C/c2c[nH]c3ccccc23)cc1`, the growth is 25%.
Turning to `O=C(CSc1nc2ccccc2c(=O)[nH]1)NNC(=O)c1ccccc1Cl`, the growth is 104%.
The result for `CC[C@]12C=CCN3CC[C@]4(C(=C(C(=O)OC)C1)Nc1cc(OC)c([C@@H]5[C@H]6O[C@H]6[C@@]6(CC)CC(C(=O)OC)=C7Nc8cc(O)ccc8[C@@]78CCN5[C@@H]68)cc14)[C@@H]32` reads 1.97% (active).
The value for `O=C(Cc1c(-c2ccccc2[N+](=O)[O-])n(-c2ncnc3c2c(-c2ccccc2)c(-c2ccccc2)n3Cc2ccccc2)[nH]c1=O)c1ccc(Cl)c(Cl)c1` was 31.3%; that for `COc1ccc2[nH]c(O)c(N=Nc3nc(-c4ccc(Cl)cc4)cs3)c2c1` was 2.98% (active).
The value for `O=C(CSc1nnc(-c2ccc(-c3nc4ccccc4[nH]3)cc2)o1)Nc1ccccc1` was 19.9%.
As to `CN(C)CCOc1ccc(C(=O)C2[C@H](c3ccc(Cl)cc3)[C@@H](c3ccccc3)NC23C(=O)Nc2ccc(Cl)cc23)cc1` (stereo partly drawn), the growth is -87.2% (active).
The result for `COc1cc(/C=C/C(=O)c2cnn(-c3cc(=O)[nH]c4ccc(Cl)cc34)c2C)cc(OC)c1OC` reads -45.8% (active).

The values are drawn from PubChem BioAssay (NCI).
